Screening data deposited in PubChem BioAssay by National Center for Advancing Translational Sciences (NCATS).
TDP1 cell CPT: qHTS for Inhibitors of human tyrosyl-DNA phosphodiesterase 1 (TDP1): qHTS in cells in presence of CPT | Potency, µM (doses to about 46.2 µM), actives largely listed as inhibitors | chicken DT40 Tdp1-/-;hTDP1 cells + 20 nM CPT, ATP luminescence, 48 h | 420,000 tested, 12% active; also: nearly all actives have a fitted effect of over 55% in size
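Cell growth measured by CellTiter-Glo luminescence after a minimum 48 h, 37 C compound exposure with 20 nM CPT in Tdp1-knockout DT40 cells stably expressing hTDP1, seeded 400/well; qHTS titration format.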
IL-1B inflam inh: qHTS for Inhibitors of Inflammasome Signaling: IL-1-beta AlphaLISA Primary Screen. AID 743279, 2014. 360,000 tested, 4.7% active. activity change, % at 57.5 µM. THP-1 LPS/ATP IL-1B secretion, AlphaLISA, 16 h; hits give low values; in the data active = activity change below about -50%; inconclusive = mostly about -30% to -49%
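Secreted IL-1B measured by AlphaLISA bead assay after 16 h compound exposure of THP-1 cells; compounds (final up to 57.5 uM) added 1 h before LPS (250 ng/mL) and ATP (1.25 mM) stimulation; lower signal means less secretion.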
TDP1 cell noCPT: qHTS for Inhibitors of human tyrosyl-DNA phosphodiesterase 1 (TDP1): qHTS in cells in absence of CPT | DT40 Tdp1-/- hTDP1 cells, no CPT, ATP luminescence, 48 h | Potency, µM (series often up to 46.2 µM), actives largely listed as inhibitors | 420,000 tested, 15% active; also: nearly all actives have a fitted effect of over 55% in size
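Chicken DT40 Tdp1-/- cells complemented with human TDP1, screened without camptothecin (DMSO vehicle only), 400 cells/well. Compounds pin-transferred, cells incubated at 37 °C for at least 48 hr. Growth read as ATP-dependent luminescence (CellTiter-Glo, 30 min at RT).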
HT1080NT lethal: qHTS for induction of synthetic lethality in tumor cells producing 2HG: qHTS for the HT-1080-NT fibrosarcoma cell line | Potency, µM (series often up to 46.1 µM), actives largely listed as cytotoxic | HT-1080-NT fibrosarcoma viability, CellTiter-Glo ATP luminescence, 48 h | AID 686970, 2013 | 360,000 tested, 1.6% active;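 also: NT is the 2HG producing partner of a matched IDH1 knockdown line; nearly all actives have a fitted effect of over 55% in size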
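Luminescent CellTiter-Glo readout after 48 hours of compound exposure at 37 degrees C defined viability of HT-1080-NT cells. Activity was normalized to DMSO wells and cell-free media wells; concentration-response curves were fitted and assigned curve classes.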
HT1080 IDH1KD tx: qHTS for induction of synthetic lethality in tumor cells producing 2HG: qHTS for the HT-1080-IDH1KD cell line; HT-1080 IDH1 knockdown viability, ATP luminescence, 48 h; Potency, µM (series often up to 46.1 µM), most hits filed as cytotoxic; 360,000 tested, 2% active
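After a 2 h attachment period, IDH1KD HT-1080 cells took pin-transferred compound for 48 h at 37 °C; ATP-based luminescence after 10 min room-temperature reagent incubation reported viability.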
Of the large screens only hits and unclear results are named; the others gave an inactive call. Most compounds without a hit are left out; they make up all but 19% or so of the library. Unless noted, calls follow the shape of the dose curve; as a rule, active = well fitted curve in the direction sought with a large enough effect; inconclusive = small, poorly fitted or top-dose-only effect, or another doubt; inactive = no such curve, though single readings can be large; an effect the other way counts as inactive or inconclusive.

CCOC(=O)c1c(NC(=O)C2c3ccccc3Oc3ccccc32)sc(C(C)=O)c1C	TDP1 cell CPT inconclusive, IL-1B inflam inh inconclusive, TDP1 cell noCPT inconclusive
Cc1nc2cnc(N(C)C)nc2n(-c2ccccc2)c1=O	none (no result: IL-1B inflam inh, HT1080NT lethal, HT1080 IDH1KD tx)
Cc1ccc(CCNc2ncnc3onc(C)c23)cc1	TDP1 cell CPT 1.8µM, TDP1 cell noCPT 0.82µM (no result: IL-1B inflam inh, HT1080NT lethal, HT1080 IDH1KD tx)
CCC(Cc1ccccc1)NC(=O)Cn1ncc2c3ccccc3n(Cc3ccccc3)c2c1=O (stereo unspecified)	TDP1 cell CPT 16µM, TDP1 cell noCPT 16µM (no result: IL-1B inflam inh, HT1080NT lethal, HT1080 IDH1KD tx)
Cn1nc(C(=O)NCCN2Cc3ccccc3OC(c3ccsc3)C2)c2ccccc2c1=O (stereo unspecified)	none (no result: IL-1B inflam inh, HT1080NT lethal, HT1080 IDH1KD tx)
CC1(C)Cc2c(ccc3ccccc23)/C(=C/C(=O)N2CCCCC2)N1	TDP1 cell CPT 16µM, IL-1B inflam inh -62, TDP1 cell noCPT 15µM, HT1080NT lethal inconclusive, HT1080 IDH1KD tx inconclusive
C[C@H](O)[C@@H]1C(=O)N2CCc3c([nH]c4ccccc34)[C@@H]2C[C@@H]1N(C)S(=O)(=O)c1ccccc1	TDP1 cell CPT inconclusive, TDP1 cell noCPT 23µM
CCOC(=O)C1=C(c2ccccc2)N=c2s/c(=C\c3cc(OC)c(OC)c(OC)c3)c(=O)n2C1c1cccs1 (stereo unspecified)	TDP1 cell CPT inconclusive, TDP1 cell noCPT 6.5µM
CC(=O)N1CCN(c2ccc(NC(=O)c3ccc4c(c3)OCCO4)cc2)CC1	none
Cc1nn(C)c(C)c1S(=O)(=O)N1CCCC(C(=O)NC2CCCCCC2)C1 (stereo unspecified)	TDP1 cell CPT 18µM, TDP1 cell noCPT inconclusive
C[C@@H](C(=O)Nc1ccc2ccccc2c1)[C@H]1C[C@]1(C)[C@H](NS(=O)(=O)c1ccccc1)c1ccccc1	TDP1 cell CPT inconclusive, IL-1B inflam inh inconclusive, TDP1 cell noCPT 21µM
CN(CCc1ccccc1)C(=O)c1cccc(NC(=O)Cc2cccc(NC(=O)C3CCN(C(=O)C4CC4)CC3)c2)c1	TDP1 cell CPT inconclusive
Cc1cc(N(C)C)c(C#N)c(NCc2ccccc2)n1	none
Cc1ccc(N2C(=O)NC3(CCCCC3)C2=O)cc1	none
CCCCNC(=O)CCn1ccc2cc(S(=O)(=O)N3CCCC3)ccc21	TDP1 cell noCPT inconclusive
O=C(Nc1ccnn1C1CCN(Cc2cccc(OCCO)c2)CC1)c1cccc(F)c1	none
CCOc1ccc(S(=O)(=O)N2CCC(C(=O)NCCN3CCOCC3)CC2)cc1C	none
Clc1ccc(-c2cc3ccccc3nc2N2CCCC2)cc1	TDP1 cell CPT inconclusive, TDP1 cell noCPT 18.4µM
NC(=S)N/N=C/c1c(O)ccc2ccccc12	TDP1 cell CPT 12µM, TDP1 cell noCPT inconclusive
Cc1ccc(S(=O)(=O)NN=C2C3CC4CC(C3)CC2C4)cc1	none
Cc1cc(C(=O)N2CCC2(C)C(=O)O)c(C)o1 (stereo unspecified)	none
CN(c1ccccc1)S(=O)(=O)c1cccc(NC(=O)c2cc(=O)c3ccccc3o2)c1	TDP1 cell CPT 16µM, IL-1B inflam inh -52, TDP1 cell noCPT 12µM
COC(=O)[C@]12CCCCC=C1N(Cc1ccccc1)C(=O)[C@H](CC(=O)NCCc1ccccc1OC)C2	TDP1 cell CPT inconclusive, TDP1 cell noCPT inconclusive
COc1ccccc1/C=C(/C(=O)OCC(=O)Nc1cc(C)ccc1C)c1ccccc1	TDP1 cell CPT 25.9µM, TDP1 cell noCPT 20.6µM
Cc1ccc2oc3c(c(=O)c2c1)C(c1cccc(O)c1)N(c1ccccn1)C3=O (stereo unspecified)	TDP1 cell CPT inconclusive, TDP1 cell noCPT inconclusive (no result: IL-1B inflam inh)
Cc1ccc(S(=O)(=O)N2CCOC2CNC(=O)C(=O)NCCN2CCOCC2)cc1 (stereo unspecified)	none
CO[C@H]1C[C@@H]2CC[C@@H](C)[C@@](O)(O2)C(=O)C(=O)N2CCCC[C@H]2C(=O)O[C@H]([C@H](C)C[C@@H]2CC[C@@H](O)[C@H](OC)C2)CC(=O)[C@H](C)/C=C(/C)[C@@H](O)[C@@H](OC)C(=O)[C@H](C)C[C@H](C)C=C/C=C\C=C/1C	TDP1 cell CPT 4µM, TDP1 cell noCPT inconclusive (no result: IL-1B inflam inh, HT1080NT lethal, HT1080 IDH1KD tx)
CNC(=O)[C@H](C)[C@@H]1C[C@@]1(C)[C@@H](NC(=O)OCc1ccccc1)c1ccccc1	TDP1 cell CPT inconclusive
CCOC(=O)c1c(C)n(CC(O)c2ccccc2)c2ccc(O)cc12 (stereo unspecified)	TDP1 cell CPT inconclusive, TDP1 cell noCPT 18µM
O=C(NCCCn1ccnc1)C(=O)c1c[nH]c2ccccc12	HT1080 IDH1KD tx inconclusive
CCS(=O)(=O)c1ccc2c(c1)N(S(C)(=O)=O)CC(C(=O)NC1CC1)O2 (stereo unspecified)	none
Cc1ccc2nc(-c3ccc(NC(=S)NC4CC(C)(C)NC(C)(C)C4)cc3)sc2c1	TDP1 cell CPT 3.66µM, IL-1B inflam inh -96.8, TDP1 cell noCPT 6.51µM, HT1080NT lethal 23.1µM, HT1080 IDH1KD tx inconclusive
Cc1cccc2cc(CN(CCCN(C)C)C(=S)NCCc3ccccc3)c(=O)[nH]c12	TDP1 cell CPT 20.6µM, IL-1B inflam inh -50.8, TDP1 cell noCPT 16.4µM
CCN(C(=O)CN1C(=O)c2ccccc2S1(=O)=O)C1CCCCC1	none
CCC(C(=O)NC1CCCC1)N(Cc1cccs1)C(=O)Cn1nnc(-c2ccc(OC)c(OC)c2)n1 (stereo unspecified)	IL-1B inflam inh inconclusive, TDP1 cell noCPT inconclusive
COc1ccc(-c2cc(-c3cccs3)c(C#N)c(SCC(=O)NCc3ccco3)n2)cc1	TDP1 cell CPT 1.8µM, TDP1 cell noCPT 2.3µM, HT1080NT lethal 2.9µM, HT1080 IDH1KD tx 2.3µM
Cc1cc(N2C(=O)C(O)=C(C(=O)c3cc4ccccc4o3)C2c2ccc(OC(C)C)cc2)no1 (stereo unspecified)	TDP1 cell CPT inconclusive, TDP1 cell noCPT 16.4µM
C#CCn1cc(/C=C2\NC(=O)NC2=O)c2ccccc21	TDP1 cell CPT inconclusive, TDP1 cell noCPT inconclusive, HT1080NT lethal inconclusive, HT1080 IDH1KD tx inconclusive
O=C(/C=C/c1ccc([N+](=O)[O-])cc1)Nc1cccc(C(=O)Nc2ccccc2C(=O)O)c1	TDP1 cell CPT inconclusive, TDP1 cell noCPT inconclusive
Cc1[nH]c2ccccc2c1N=Nc1ccccc1C(=O)O	TDP1 cell noCPT inconclusive
Cc1ccccc1C(c1ncccc1C)N(C)C(=O)C1CCN(CCOc2ccc(Cl)cc2Cl)CC1 (stereo unspecified)	TDP1 cell CPT inconclusive, IL-1B inflam inh inconclusive, TDP1 cell noCPT inconclusive, HT1080NT lethal inconclusive, HT1080 IDH1KD tx 23.1µM
COc1ccc2[nH]c(=O)c(CN(C(=O)c3cccc(Cl)c3)c3cccc(C)c3)cc2c1	TDP1 cell CPT 16µM, TDP1 cell noCPT 18µM (no result: IL-1B inflam inh, HT1080NT lethal, HT1080 IDH1KD tx)
OCCN1CCN(c2nc(-c3ccccc3)nc3c2oc2ccccc23)CC1	TDP1 cell CPT inconclusive, TDP1 cell noCPT 16µM, HT1080NT lethal 23µM, HT1080 IDH1KD tx inconclusive (no result: IL-1B inflam inh)
Cn1c(CNC(=O)c2ccco2)nnc1SCC(=O)Nc1c(F)cc(F)cc1Br	none
CC(C)CCNC(=O)C(c1ccncc1)N(Cc1cccs1)C(=O)Cn1nnc(-c2ccc(F)cc2)n1 (stereo unspecified)	TDP1 cell CPT 9.2µM, TDP1 cell noCPT inconclusive
C[C@@H]1CN([C@H](C)CO)C(=O)c2c(c3ccccc3n2C)-c2ccccc2CO[C@H]1CN(C)C(=O)Nc1ccccc1	TDP1 cell CPT inconclusive, TDP1 cell noCPT inconclusive
